According to PubChem BioAssay (NCI):
“And” between values parts separate entries of the source, which are not always exact repeats. Equal values may be shown once. This is part of a sample that, as a whole, favours compounds with a hit. Of some 83,000 tested, about 20% had one in any assay.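 Values shown are percent growth following 48 h exposure of cells in 96-well plates to a single concentration of compound; below 10 was considered active.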 The source made the active and inactive calls.

Assays:
Experiment in all cases: NCI-60 one-dose screen, 48 h (100 = growth as untreated, 0 = no growth, -100 = all killed)
SK-MEL-2 melanoma = tested on: SK-MEL-2 melanoma
EKVX NSCLC = details: 10 µM unless noted
SN12C renal = tested on: SN12C renal
UO-31 renal = tested on: UO-31 renal
TK-10 renal = tested on: TK-10 renal
ACHN renal = tested on: ACHN renal
CAKI-1 renal = details: 10 µM unless noted
A498 renal = tested on: A498 renal
CCRF-CEM leukemia = tested on: CCRF-CEM leukemia
MOLT-4 leukemia = details: 10 µM unless noted
SR leukemia = tested on: SR leukemia
RPMI-8226 leukemia = tested on: RPMI-8226 leukemia
OVCAR-8 ovarian = tested on: OVCAR-8 ovarian
OVCAR-5 ovarian = tested on: OVCAR-5 ovarian
OVCAR-4 ovarian = tested on: OVCAR-4 ovarian
SK-OV-3 ovarian = tested on: SK-OV-3 ovarian
IGROV1 ovarian = tested on: IGROV1 ovarian
OVCAR-3 ovarian = tested on: OVCAR-3 ovarian
HS 578T breast = tested on: HS 578T breast
NCI/ADR-RES ovarian = details: 10 µM unless noted

Question: How did the growth (SK-MEL-2 melanoma; 10 µM unless noted) turn out when N#CC(C#N)=C/C=C/c1cccc([N+](=O)[O-])c1 was run?
Answer: Its growth is 20.6% (inactive) and -14.1% (active).

Question: What about the growth (EKVX NSCLC) of the same molecule?
Answer: Its growth is 45.5% (inactive) and 2.6% (active).

Question: What about the growth (SN12C renal; 10 µM unless noted) of the same molecule?
Answer: Its growth is -21.7% (active) and -30.1% (active).

Question: What about the growth (UO-31 renal; 10 µM unless noted) of the same molecule?
Answer: The growth was -16.6% (active) and -82.4% (active).

Question: What about the growth (TK-10 renal; 10 µM unless noted) of the same molecule?
Answer: Its growth is 7.02% (active) and -19.4% (active).

Question: What about the growth (ACHN renal; 10 µM unless noted) of the same molecule?
Answer: The growth was -22.1% (active) and -59.7% (active).

Question: And the growth (CAKI-1 renal)?
Answer: The growth was 10.6% (inactive) and -24.8% (active).

Question: And the growth (A498 renal; 10 µM unless noted)?
Answer: Its growth is 94.4% (inactive) and 2.43% (active).

Question: What about the growth (CCRF-CEM leukemia; 10 µM unless noted) of the same molecule?
Answer: The growth was 2.18% (active) and 1.1% (active).

Question: What about the growth (MOLT-4 leukemia) of the same molecule?
Answer: The growth was -1.02% (active) and 3.93% (active).

Question: What about the growth (SR leukemia; 10 µM unless noted) of the same molecule?
Answer: The growth was -3.67% (active) and 3.74% (active).

Question: What about the growth (RPMI-8226 leukemia; 10 µM unless noted) of the same molecule?
Answer: The growth was -16.2% (active) and -9.65% (active).

Question: And the growth (OVCAR-8 ovarian; 10 µM unless noted)?
Answer: The growth was -22.1% (active) and -35.4% (active).

Question: What about the growth (OVCAR-5 ovarian; 10 µM unless noted) of the same molecule?
Answer: Its growth is 23.1% (inactive) and -10.2% (active).

Question: And the growth (OVCAR-4 ovarian; 10 µM unless noted)?
Answer: Its growth is 31.9% (inactive) and 21.2% (inactive).

Question: What about the growth (SK-OV-3 ovarian; 10 µM unless noted) of the same molecule?
Answer: Its growth is 55.6% (inactive) and 35.8% (inactive).

Question: And the growth (IGROV1 ovarian; 10 µM unless noted)?
Answer: Its growth is 24% (inactive) and -7.91% (active).

Question: And the growth (OVCAR-3 ovarian; 10 µM unless noted)?
Answer: Its growth is -9.85% (active) and -42.4% (active).

Question: What about the growth (HS 578T breast; 10 µM unless noted) of the same molecule?
Answer: Its growth is -9.4% (active) and -4.55% (active).

Question: What about the growth (NCI/ADR-RES ovarian) of the same molecule?
Answer: Its growth is 5.66% (active) and -10.2% (active).

Question: For CC12CCC(CC1)C(C)(C)O2, which growth (SK-MEL-2 melanoma; 10 µM unless noted) is on record?
Answer: The growth was 90.7% (inactive).

Question: And the growth (EKVX NSCLC)?
Answer: Its growth is 97.6% (inactive).

Question: And the growth (SN12C renal; 10 µM unless noted)?
Answer: Its growth is 103% (inactive).

Question: And the growth (UO-31 renal; 10 µM unless noted)?
Answer: Its growth is 87.4% (inactive).

Question: What about the growth (TK-10 renal; 10 µM unless noted) of the same molecule?
Answer: The growth was 93.8% (inactive).

Question: And the growth (ACHN renal; 10 µM unless noted)?
Answer: Its growth is 104% (inactive).

Question: What about the growth (CAKI-1 renal) of the same molecule?
Answer: Its growth is 91.4% (inactive).

Question: What about the growth (A498 renal; 10 µM unless noted) of the same molecule?
Answer: The growth was 92.7% (inactive).

Question: And the growth (CCRF-CEM leukemia; 10 µM unless noted)?
Answer: The growth was 92.4% (inactive).

Question: And the growth (MOLT-4 leukemia)?
Answer: The growth was 103% (inactive).

Question: What about the growth (SR leukemia; 10 µM unless noted) of the same molecule?
Answer: The growth was 88.8% (inactive).

Question: And the growth (RPMI-8226 leukemia; 10 µM unless noted)?
Answer: Its growth is 103% (inactive).

Question: What about the growth (OVCAR-8 ovarian; 10 µM unless noted) of the same molecule?
Answer: The growth was 111% (inactive).

Question: And the growth (OVCAR-5 ovarian; 10 µM unless noted)?
Answer: Its growth is 94.3% (inactive).

Question: What about the growth (OVCAR-4 ovarian; 10 µM unless noted) of the same molecule?
Answer: Its growth is 113% (inactive).

Question: And the growth (SK-OV-3 ovarian; 10 µM unless noted)?
Answer: The growth was 104% (inactive).

Question: What about the growth (IGROV1 ovarian; 10 µM unless noted) of the same molecule?
Answer: Its growth is 103% (inactive).

Question: What about the growth (OVCAR-3 ovarian; 10 µM unless noted) of the same molecule?
Answer: Its growth is 121% (inactive).

Question: And the growth (HS 578T breast; 10 µM unless noted)?
Answer: The growth was 102% (inactive).

Question: What about the growth (NCI/ADR-RES ovarian) of the same molecule?
Answer: The growth was 108% (inactive).

Question: How did the growth (SK-MEL-2 melanoma; 10 µM unless noted) turn out when CC1=C[C@H]2c3c(c(O)c(O)c4oc5cc(O)cc(O)c5c(=O)c34)[C@H](c3cc(O)c(O)c4oc5cc(O)cc(O)c5c(=O)c34)[C@H]2C(C)(C)C1 was run?
Answer: Its growth is -20% (active) and -41.4% (active).

Question: And the growth (EKVX NSCLC)?
Answer: The growth was 21.4% (inactive) and -31.9% (active).

Question: What about the growth (SN12C renal; 10 µM unless noted) of the same molecule?
Answer: Its growth is 9.13% (active) and -8.98% (active).

Question: And the growth (UO-31 renal; 10 µM unless noted)?
Answer: Its growth is -5.69% (active) and -75.2% (active).

Question: And the growth (TK-10 renal; 10 µM unless noted)?
Answer: The growth was 30.1% (inactive) and -5.84% (active).

Question: And the growth (ACHN renal; 10 µM unless noted)?
Answer: The growth was 18.1% (inactive) and -7.12% (active).

Question: What about the growth (CAKI-1 renal) of the same molecule?
Answer: The growth was -20.5% (active) and -2.78% (active).

Question: And the growth (A498 renal; 10 µM unless noted)?
Answer: The growth was -4.52% (active) and -73.5% (active).

Question: And the growth (CCRF-CEM leukemia; 10 µM unless noted)?
Answer: The growth was 6.01% (active) and -9.45% (active).

Question: What about the growth (MOLT-4 leukemia) of the same molecule?
Answer: Its growth is 7.66% (active) and -18.8% (active).

Question: And the growth (SR leukemia; 10 µM unless noted)?
Answer: The growth was 1.73% (active) and 3.96% (active).

Question: And the growth (RPMI-8226 leukemia; 10 µM unless noted)?
Answer: The growth was 4.38% (active) and -30.3% (active).

Question: What about the growth (OVCAR-8 ovarian; 10 µM unless noted) of the same molecule?
Answer: The growth was 4.35% (active) and 4.94% (active).

Question: And the growth (OVCAR-5 ovarian; 10 µM unless noted)?
Answer: The growth was 11% (inactive) and 12.4% (inactive).

Question: What about the growth (OVCAR-4 ovarian; 10 µM unless noted) of the same molecule?
Answer: The growth was 20.7% (inactive) and 7.19% (active).

Question: And the growth (SK-OV-3 ovarian; 10 µM unless noted)?
Answer: The growth was -1.03% (active).

Question: What about the growth (IGROV1 ovarian; 10 µM unless noted) of the same molecule?
Answer: Its growth is 14.1% (inactive) and -13.1% (active).

Question: And the growth (OVCAR-3 ovarian; 10 µM unless noted)?
Answer: The growth was -5.67% (active) and -43.9% (active).

Question: And the growth (HS 578T breast; 10 µM unless noted)?
Answer: The growth was 3.36% (active) and -17.1% (active).

Question: Which results are given for CNC(=O)c1cc(Oc2ccc(CC(=O)Nc3cc(C(C)(C)C)nn3C)cc2)ccn1?
Answer: growth (SK-MEL-2 melanoma; 1 µM): 67.9% (inactive); growth (SK-MEL-2 melanoma; 10 µM): 55.6% (inactive); growth (SK-MEL-2 melanoma; 30 µM): 78.3% (inactive); growth (SN12C renal; 1 µM): 72.8% (inactive); growth (SN12C renal; 10 µM): 78.6% (inactive); growth (SN12C renal; 30 µM): 87.1% (inactive); growth (UO-31 renal; 1 µM): 77.1% (inactive); growth (UO-31 renal; 10 µM): 93.2% (inactive); growth (UO-31 renal; 30 µM): 113% (inactive); growth (TK-10 renal; 1 µM): 95.2% (inactive); growth (TK-10 renal; 10 µM): 80.4% (inactive); growth (TK-10 renal; 30 µM): 103% (inactive); growth (ACHN renal; 1 µM): 67.7% (inactive); growth (ACHN renal; 10 µM): 67.8% (inactive); growth (ACHN renal; 30 µM): 73.4% (inactive); growth (A498 renal; 1 µM): 69.3% (inactive); growth (A498 renal; 10 µM): 31.2% (inactive); growth (A498 renal; 30 µM): 54.8% (inactive); growth (CCRF-CEM leukemia; 1 µM): 73.3% (inactive); growth (CCRF-CEM leukemia; 10 µM): 66.1% (inactive); growth (CCRF-CEM leukemia; 30 µM): 62.9% (inactive); growth (SR leukemia; 1 µM): 82.7% (inactive); growth (SR leukemia; 30 µM): 48.9% (inactive); growth (RPMI-8226 leukemia; 1 µM): 46.2% (inactive); growth (RPMI-8226 leukemia; 10 µM): 62.6% (inactive); growth (OVCAR-8 ovarian; 1 µM): 72.5% (inactive); growth (OVCAR-8 ovarian; 10 µM): 71.8% (inactive); growth (OVCAR-8 ovarian; 30 µM): 70.6% (inactive); growth (OVCAR-5 ovarian; 1 µM): 104% (inactive); growth (OVCAR-5 ovarian; 10 µM): 116% (inactive); growth (OVCAR-5 ovarian; 30 µM): 98.9% (inactive); growth (OVCAR-4 ovarian; 1 µM): 58.7% (inactive); growth (OVCAR-4 ovarian; 10 µM): 44.7% (inactive); growth (OVCAR-4 ovarian; 30 µM): 83.4% (inactive); growth (SK-OV-3 ovarian; 10 µM): 71.8% (inactive); growth (SK-OV-3 ovarian; 30 µM): 94.4% (inactive); growth (IGROV1 ovarian; 1 µM): 75.1% (inactive); growth (IGROV1 ovarian; 10 µM): 85.6% (inactive); growth (IGROV1 ovarian; 30 µM): 90.5% (inactive); growth (OVCAR-3 ovarian; 1 µM): 81.9% (inactive); growth (OVCAR-3 ovarian; 10 µM): 69.6% (inactive); growth (OVCAR-3 ovarian; 30 µM): 109% (inactive); growth (HS 578T breast; 1 µM): 81.4% (inactive); growth (HS 578T breast; 10 µM): 65.4% (inactive); growth (HS 578T breast; 30 µM): 83.5% (inactive)
